{"source": "PubChem BioAssay", "key": {"[1]": {"assay": "P. berghei load reduction in hepatocytes – cell-based, HepG2, luciferase luminescence, HepG2 viability, primary screen (AID 624349; in the data active = parasite load remaining mostly below about 12%, no sharp cut-off; inactive = mostly above about 10%;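 also: 100% = mean of DMSO negative control wells on the same plate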)", "conditions": "P. berghei liver stage in HepG2, luciferase luminescence, concentration not given here; parasite load remaining: stronger effect = lower value; viability: measured here: HepG2 viability without parasites"}, "[2]": {"system": "Aerobactin synthetase IucA (Klebsiella pneumoniae)", "assay": "inhibition of K. pneumoniae IucA enzyme – biochemical, Tocris library, absorbance (AID 1345561; call rule not given here;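 also: 100% = enzyme without compound and 0% = no enzyme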)", "conditions": "purified IucA enzyme assay, absorbance (OD) read-out; stronger effect = lower value;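 tested at 8 µM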"}, "[3]": {"assay": "viability loss with induced miR-34 in A549 – imaging, A549 dox-inducible miR-34, nuclei and caspase counts, primary screen (AID 1347080;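 active = compounds whose cell count with miR-34 switched on is under 0.7 times the count with it off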)", "conditions": "A549 miR-34 inducible, Hoechst nuclei count, 48 h"}, "[4]": {"assay": "galactose survival enhancers in mitochondrial complex I cybrids – cell-based, galactose medium, ATP luminescence, primary screen (AID 1645843);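 also: positive z means more ATP and so rescue of galactose-driven cybrid death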", "conditions": "complex I mutant cybrid cells, 72 h, stronger effect = higher value"}, "[5]": {"conditions": "stronger effect = lower value, cell number ratio, induced over uninduced"}, "[6]": {"conditions": "measured here: relative caspase fold change +Dox/-Dox"}, "[7]": {"conditions": "measured here: total cells with miR-34 induction, stronger effect = lower value"}, "[8]": {"conditions": "measured here: total cells without miR-34 induction"}}, "note": "Values joined by “and” are separate entries in the source; they are usually repeats but may differ in a detail not shown here. Equal entries are not always repeated. Active and inactive are the calls of the source.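 The calls were made as follows, unless noted: active = z-score of at least 1.8 in each of two replicates, scored against plate mean and spread of sample wells; inactive = the rest.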", "data": [{"compound": "Nc1[nH]nc2nc3ccccc3nc12", "values": [{"measurement": "parasite load remaining", "setting": "[1]", "value": "38.7% (inactive)"}, {"measurement": "viability", "setting": "[1]", "value": 97.8, "unit": "%"}, {"measurement": "remaining activity", "setting": "[2]", "value": "110% (inactive)"}, {"measurement": "fold change", "setting": "[3]; [5]", "value": "0.889 (inactive)"}, {"measurement": "fold change", "setting": "[3]; [6]", "value": 0.743}, {"measurement": "cell count", "setting": "[3]; [7]", "value": 7860}, {"measurement": "cell count", "setting": "[3]; [8]", "value": 8840}, {"measurement": "z-score", "setting": "[4]", "value": "-0.17 (inactive)"}]}, {"compound": "N#C/C(=C\\c1ccc(O)c(O)c1)C(=O)Nc1ccccc1", "values": [{"measurement": "remaining activity", "setting": "[2]", "value": "117% (inactive)"}, {"measurement": "fold change", "setting": "[3]; [5]", "value": "1.02 (inactive) and 0.911 (inactive)"}, {"measurement": "fold change", "setting": "[3]; [6]", "value": "0.933 and 1.77"}, {"measurement": "cell count", "setting": "[3]; [7]", "value": "7050 and 7400"}, {"measurement": "cell count", "setting": "[3]; [8]", "value": "6920 and 8120"}, {"measurement": "z-score", "setting": "[4]", "value": "-1.14 (inactive) and -0.745 (inactive)"}]}, {"compound": "COc1ccc2cccc(N3CCN(CCNC(=O)c4ccc(F)cc4)CC3)c2c1", "values": [{"measurement": "remaining activity", "setting": "[2]", "value": "104% (inactive)"}, {"measurement": "fold change", "setting": "[3]; [5]", "value": "0.924 (inactive)"}, {"measurement": "fold change", "setting": "[3]; [6]", "value": 0.854}, {"measurement": "cell count", "setting": "[3]; [7]", "value": 7720}, {"measurement": "cell count", "setting": "[3]; [8]", "value": 8360}, {"measurement": "z-score", "setting": "[4]", "value": "-0.77 (inactive)"}]}, {"compound": "Cc1cccc(C)c1NC(=O)C[N+](C)(C)C", "values": [{"measurement": "remaining activity", "setting": "[2]", "value": "109% (inactive)"}, {"measurement": "fold change", "setting": "[3]; [5]", "value": "1 (inactive)"}, {"measurement": "fold change", "setting": "[3]; [6]", "value": 0.946}, {"measurement": "cell count", "setting": "[3]; [7]", "value": 9170}, {"measurement": "cell count", "setting": "[3]; [8]", "value": 9160}, {"measurement": "z-score", "setting": "[4]", "value": "-0.035 (inactive)"}]}, {"compound": "O=c1cc(N2CCNCC2)oc2c(-c3ccccc3)cccc12", "values": [{"measurement": "parasite load remaining", "setting": "[1]", "value": "25.4% (inactive)"}, {"measurement": "viability", "setting": "[1]", "value": 90.4, "unit": "%"}, {"measurement": "remaining activity", "setting": "[2]", "value": "83.1% (inactive)"}, {"measurement": "fold change", "setting": "[3]; [5]", "value": "0.968 (inactive)"}, {"measurement": "fold change", "setting": "[3]; [6]", "value": 1.21}, {"measurement": "cell count", "setting": "[3]; [7]", "value": 7780}, {"measurement": "cell count", "setting": "[3]; [8]", "value": 8040}, {"measurement": "z-score", "setting": "[4]", "value": "1.52 (inactive)"}]}, {"compound": "COc1cc2c(cc1C(F)(F)F)N(C(=O)Nc1cc(F)cc(-c3cccnc3)c1)CC2", "values": [{"measurement": "remaining activity", "setting": "[2]", "value": "97.1% (inactive)"}, {"measurement": "fold change", "setting": "[3]; [5]", "value": "0.848 (inactive)"}, {"measurement": "fold change", "setting": "[3]; [6]", "value": 0.948}, {"measurement": "cell count", "setting": "[3]; [7]", "value": 5790}, {"measurement": "cell count", "setting": "[3]; [8]", "value": 6820}, {"measurement": "z-score", "setting": "[4]", "value": "-0.61 (inactive)"}]}, {"compound": "C=CCNC(=O)c1cc([N+](=O)[O-])cc2c(=O)[nH]c(Nc3ccc(Cl)c(Cl)c3)nc12", "values": [{"measurement": "remaining activity", "setting": "[2]", "value": "116% (inactive)"}, {"measurement": "fold change", "setting": "[3]; [5]", "value": "0.926 (inactive)"}, {"measurement": "fold change", "setting": "[3]; [6]", "value": 0.827}, {"measurement": "cell count", "setting": "[3]; [7]", "value": 8840}, {"measurement": "cell count", "setting": "[3]; [8]", "value": 9550}, {"measurement": "z-score", "setting": "[4]", "value": "-0.09 (inactive)"}]}, {"compound": "O=C(OCCN1CCCCC1)c1c[nH]c2ccccc12", "values": [{"measurement": "remaining activity", "setting": "[2]", "value": "82.2% (inactive)"}, {"measurement": "fold change", "setting": "[3]; [5]", "value": "0.911 (inactive)"}, {"measurement": "fold change", "setting": "[3]; [6]", "value": 0.811}, {"measurement": "cell count", "setting": "[3]; [7]", "value": 9250}, {"measurement": "cell count", "setting": "[3]; [8]", "value": 10200}, {"measurement": "z-score", "setting": "[4]", "value": "0.69 (inactive)"}]}, {"compound": "CC(C)C1C2CCC(C2)C1N", "note": "(configuration not stated)", "values": [{"measurement": "remaining activity", "setting": "[2]", "value": "119% (inactive)"}, {"measurement": "fold change", "setting": "[3]; [5]", "value": "0.973 (inactive)"}, {"measurement": "fold change", "setting": "[3]; [6]", "value": 0.597}, {"measurement": "cell count", "setting": "[3]; [7]", "value": 9360}, {"measurement": "cell count", "setting": "[3]; [8]", "value": 9620}, {"measurement": "z-score", "setting": "[4]", "value": "-0.42 (inactive)"}]}, {"compound": "CC(C)[C@H](CO)Nc1nc(Nc2cc(N)cc(Cl)c2)c2ncn(C(C)C)c2n1", "values": [{"measurement": "parasite load remaining", "setting": "[1]", "value": "38.5% (inactive)"}, {"measurement": "viability", "setting": "[1]", "value": 101, "unit": "%"}, {"measurement": "remaining activity", "setting": "[2]", "value": "103% (inactive)"}, {"measurement": "fold change", "setting": "[3]; [5]", "value": "1.06 (inactive)"}, {"measurement": "fold change", "setting": "[3]; [6]", "value": 1.14}, {"measurement": "cell count", "setting": "[3]; [7]", "value": 1230}, {"measurement": "cell count", "setting": "[3]; [8]", "value": 1160}, {"measurement": "z-score", "setting": "[4]", "value": "-0.555 (inactive)"}]}, {"compound": "COc1ccc(CN2C(=O)C(=O)c3cc(OC(F)(F)F)ccc32)cc1", "values": [{"measurement": "remaining activity", "setting": "[2]", "value": "114% (inactive)"}, {"measurement": "fold change", "setting": "[3]; [5]", "value": "0.793 (inactive)"}, {"measurement": "fold change", "setting": "[3]; [6]", "value": 1.39}, {"measurement": "cell count", "setting": "[3]; [7]", "value": 1960}, {"measurement": "cell count", "setting": "[3]; [8]", "value": 2480}, {"measurement": "z-score", "setting": "[4]", "value": "-1.04 (inactive)"}]}]}
